Assay outcomes from PubChem BioAssay.
Compounds with a hit are over-represented: about 3.9% of the library has one in this group of screens.
Tb PFK block: inhibitors of T. brucei phosphofructokinase; O15648; T. brucei PFK, ADP-Glo luminescence; Potency, µM (series often up to 57.5 µM), inactives show top-dose activity, negative = inhibition, usual class: inhibitors; hit rate 0.17% among 330,000; AID 485367;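 also: 0% = uninhibited 1x PFK enzyme wells and -100% = no-enzyme wells; nearly all actives have a fitted effect of over 60% in size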
Target sequence (O15648 whole entry, looked up): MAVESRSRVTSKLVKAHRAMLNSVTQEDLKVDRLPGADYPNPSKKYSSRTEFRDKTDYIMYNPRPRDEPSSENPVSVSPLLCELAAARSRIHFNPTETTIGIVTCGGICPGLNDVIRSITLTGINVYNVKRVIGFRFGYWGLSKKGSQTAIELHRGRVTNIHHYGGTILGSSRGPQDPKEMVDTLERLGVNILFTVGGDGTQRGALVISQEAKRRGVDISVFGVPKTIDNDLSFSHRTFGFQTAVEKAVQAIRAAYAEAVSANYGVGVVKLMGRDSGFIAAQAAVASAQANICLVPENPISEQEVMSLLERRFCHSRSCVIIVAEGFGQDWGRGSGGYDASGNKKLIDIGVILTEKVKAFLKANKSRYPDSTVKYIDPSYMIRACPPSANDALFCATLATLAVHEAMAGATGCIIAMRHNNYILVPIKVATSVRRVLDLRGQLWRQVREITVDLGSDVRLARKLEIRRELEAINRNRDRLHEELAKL
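ADP-Glo luminescence quantified ADP after 45 min at room temperature, with 1.25 nM T. brucei PFK, 0.1 mM ATP and 0.5 mM fructose-6-phosphate in pH 8.0 TEA buffer. qHTS titrations up to 57 µM; curves classified by quality.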
PLK1 PBD inh: blocks phosphopeptide binding to human PLK1 polo-box domain; Plk1 PBD binding of FITC phosphopeptide, fluorescence polarization; Potency, µM, inactives show max response, negative = inhibition, usual class: inhibitors; hit rate 2.8% among 360,000; also: series mostly up to about 57 µM; % is scaled to controls: 0 for no effect and ±100 for the full control effect; nearly all actives have a fitted effect of over 65% in size
VDR inhibitor: vitamin D3 receptor (human) inhibition. P11473. Potency, µM, for inactives: max response, negative = inhibition, usual class: inhibitors. VDR-SRC2-3 peptide fluorescence polarization, 2 h. hit rate 0.93% among 400,000; also: % is scaled to controls: 0 for no effect and ±100 for the full control effect
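The screen uses fluorescence polarization to detect compounds that interfere with recruitment of the SRC2-3 coactivator peptide to VDR; plates are read after 2 h at room temperature.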
BRCA1 expr up: activators of BRCA1 expression | hit rate 1.1% among 380,000 | Potency, µM (titrated, usually from 46.1 µM), inactives show at the highest dose activation, most hits filed as activators | MCF7-BRCA1-FFLuc reporter, luminescence, 48 h; response scale: scaled: vehicle 0%, 10 µM genistein 100% | AID 624202; also: nearly all actives have a fitted effect of over 80% in size
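Luminescence from a BRCA1-driven firefly luciferase in MCF7 cells was read after 48 h compound exposure at 37 C. Data normalized against DMSO and a 10microM genistein activation control, then curve-fitted across the titration.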
VDR confirm: confirmation of human vitamin D receptor inhibitors. Potency, µM, usual class: inhibitors. VDR-coactivator inhibition assay, qHTS confirmation. hit rate 89% among 840. shares compounds with VDR inhibitor
VDR FP fluor: blocks human VDR-coactivator binding in fluorescein assay; shares compounds with VDR inhibitor; Potency, µM (doses to about 57.1 µM), for the others: top-dose activity change, negative = inhibition, most hits filed as inhibitors; VDR-coactivator binding, fluorescein fluorescence polarization; hit rate 48% among 840
VDR bla reporter: inhibits human VDR in beta-lactamase reporter cells; shares compounds with VDR inhibitor; VDR beta-lactamase reporter cells, FRET ratio; cells co-treated with VDR agonist LG190178; Potency, µM (doses to about 46.1 µM), for the others: at the highest dose activity change, negative = inhibition, usual class: inhibitors; hit rate 23% among 840; AID 602202; also: % is scaled to controls: 0 for no effect and ±100 for the full control effect
VDR cytotox: cell toxicity, VDR inhibitor hit counter-screen | shares compounds with VDR inhibitor | cytotoxicity counter-screen, cell viability, qHTS | Potency, µM (titrated, usually from 48.3 µM), for the others: at the top dose activity change, negative = cytotoxicity, actives largely listed as cytotoxic | hit rate 18% among 840 | AID 602204;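 also: plate controls were DMSO for no effect and high-concentration cycloheximide for full effect; nearly all actives have a fitted effect of over 75% in size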
TbPYK inh: Trypanosoma brucei pyruvate kinase inhibition, cherry-pick confirmation. shares compounds with PLK1 PBD inh. recombinant TbPYK, Kinase-Glo ATP luminescence. Potency, µM (highest dose often 76.9 µM), for the others: top-dose activity change, negative = inhibition, hits mostly inhibitors. hit rate 67% among 890. AID 720569; also: % is scaled to controls: 0 for no effect and ±100 for the full control effect; nearly all actives have a fitted effect of over 70% in size
TbPYK orthogonal: orthogonal confirmation of Trypanosoma brucei pyruvate kinase inhibitors | shares compounds with PLK1 PBD inh | recombinant TbPYK, ADP-Glo luminescence, 60 min | Potency, µM (highest dose often 76.9 µM), for the others: at the top dose activity change, negative = inhibition, actives largely listed as inhibitors | hit rate 62% among 890 | AID 720584; also: % is scaled to controls: 0 for no effect and ±100 for the full control effect; nearly all actives have a fitted effect of over 75% in size
* marks the source's active call; other numbers are inactive results; ? = inconclusive; / = no result given. Calls follow the shape of the dose curve; as a rule, active = well fitted curve in the direction sought with a large enough effect; inconclusive = small, poorly fitted or top-dose-only effect, or another doubt; inactive = no such curve, though single readings can be large; an effect the other way counts as inactive or inconclusive. Potency is read from the fitted curve at half-maximal effect.

SMILES	Tb PFK block	PLK1 PBD inh	VDR inhibitor	BRCA1 expr up	TbPYK inh	TbPYK orthogonal	others
O=C1NC(=O)N(c2ccccc2)C(=O)/C1=C/c1ccoc1	13.7%	5.32µM*	-3.9%	-17.3%	?	-28.5%
CC/C=C\C/C=C\C/C=C\C/C=C\C/C=C\CCCC(=O)NCCO	/	/	-5.2%	/	/	/
O=C1NC(=S)NC(=O)C1=Cc1cccn1-c1ccc(O)cc1	?	2.38µM*	25.1µM*	-50.2%	7.08µM*	15.8µM*	VDR confirm=8.44*;VDR FP fluor=?;VDR bla reporter=?;VDR cytotox=?
CC1CC(OP(O)(=S)c2ccc(N(C)C)cc2NC(=O)c2cccs2)CC(C)(C)C1 (centres undefined)	-7.5%	5.97µM*	44.7µM*	-47.8%	28.2µM*	28.2µM*
COc1ccc(N2C(=O)/C(=C/C=C/c3ccccc3[N+](=O)[O-])C(=O)NC2=S)cc1	25.6%	1.34µM*	22.4µM*	8.5%	11.2µM*	25.1µM*	VDR confirm=3.36*;VDR FP fluor=?;VDR bla reporter=?;VDR cytotox=-20.8%
CN(C)C(=O)Oc1cc(OC(=O)N(C)C)cc([C@@H](O)CNC(C)(C)C)c1	/	/	2.3%	/	/	/
Oc1cc2c(cc1O)[C@H]1c3ccccc3CN[C@H]1CC2	/	/	-15.9%	/	/	/
CC[n+]1c(/C=C/C=C/c2ccc(N(C)C)cc2)sc2ccccc21	-18.2%	-0.3%	-154.2%	-75.5%	31.6µM*	9.8%
O=C1NC(=O)N(c2ccc(Cl)cc2)C(=O)/C1=C/c1coc2ccc(O)cc2c1=O	-11.6%	7.52µM*	?	-34.8%	?	?
COc1ccc2c3c1O[C@H]1[C@@H](O)C=C[C@H]4C(C2)NCCC341 (some centres undefined)	/	/	-12.1%	/	/	/
Cc1ccc(OCCOc2cccc(C=C3C(=O)NC(=O)NC3=O)c2)cc1	-1.3%	2.67µM*	39.8µM*	?	?	?
COc1ccc(S(=O)(=O)N(C)C[C@H]2OCCCC[C@@H](C)Oc3ccc(N(C)C)cc3C(=O)N([C@H](C)CO)C[C@@H]2C)cc1	/	-13.4%	/	-5.4%	2.51µM*	6.31µM*
O=C1NC(=O)N(c2ccc(F)cc2)C(=O)/C1=C/c1ccc(N2CCOCC2)cc1	0.3%	11.9µM*	-25.4%	11.2%	?	?
N#CCCn1cc(C=C2C(=O)NC(=O)NC2=O)c(-c2ccccc2)n1	?	2.67µM*	-38.6%	-5.8%	15.8µM*	31.6µM*
O=C1NC(=O)N(c2ccccc2)C(=O)/C1=C/c1coc2ccc(O)cc2c1=O	-10.9%	11.9µM*	50.1µM*	-36.2%	22.4µM*	?
O=c1c2cc([N+](=O)[O-])ccc2nc(CN2CCOCC2)n1-c1ccccc1F	5.4%	/	/	/	/	/
CCN(CC)c1ccc(/C=C2\C(=O)NC(=O)N(CC3CCCO3)C2=O)cc1 (centres undefined)	-12.3%	?	-5.0%	13.8%	/	/
C[C@@]12C=CC(=O)C=C1CCC1C2CC[C@]2(C)C(=O)CCC12 (some centres undefined)	/	/	7.1%	/	/	/
O=C(O)CCn1cc(C=C2C(=O)NC(=S)NC2=O)c(-c2ccccc2)n1	-22.4%	2.67µM*	10µM*	1.7%	1.58µM*	4.47µM*	VDR confirm=21.2*;VDR FP fluor=?;VDR bla reporter=14.7%;VDR cytotox=37.8%
COc1ccc(OC(=O)N(C)C[C@H]2OCc3cnnn3CCCC(=O)N([C@@H](C)CO)C[C@H]2C)cc1	/	-6.5%	/	3.0%	/	/
